# Measurements reported in PubChem BioAssay AID1466 (National Center for Advancing Translational Sciences (NCATS), 2008).
# The whole screen tested about 200,000 compounds, of which about 10 (0.005%) were called active. Not shown: some 8% with an inconclusive outcome. The list is a sample of the results. Unmarked numbers belong to inactive results. Calls come from the whole dose curve; as a rule, active = well fitted inhibition curve with a large enough effect; inconclusive = small, poorly fitted or top-dose-only effect, or effect the other way, or another doubt; inactive = no such curve, though single readings can be large or run the other way.
# Target: Lysosomal alpha-glucosidase (Homo sapiens) (UniProt P10253)
# Test: qHTS Assay for Inhibitors of Human alpha-Glucosidase as a Potential Chaperone Treatment of Pompe Disease;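 note: plate controls were uninhibited enzyme wells for no effect and no-enzyme background for full effect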
# Conditions: purified human GAA, 4-MU-alpha-glucoside fluorescence; series mostly up to 76.9 µM
# How it was run: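 Fluorescence at Ex 365/Em 440 nm from 4-methylumbelliferone reported enzyme activity after 20 min at room temperature. Reactions used 4 nM enzyme and 400 uM substrate at pH 5.0; curves fitted with the Hill equation.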
row,Compound,"activity change, negative = inhibition"
1,COc1cc(C(F)(F)F)c(C(=O)N(C)c2ccc(Cl)cc2)cn1,inactive
2,O=C(CP(=O)(c1ccccc1)c1ccccc1)N1CCOCC1,inactive
3,S=C(Nc1ccc(Br)cc1Cl)NC1CCN(Cc2ccccc2)CC1,inactive
4,CC(NC(=S)Nc1ccc(OC(F)F)cc1)c1ccc(F)cc1 (stereo not drawn),inactive
5,CS(=O)(=O)c1ccc2nc(NC(=O)c3ccc(N4CCCC4=O)cc3)sc2c1,inactive
6,CCOCCCNC(=O)C(NC(=O)c1ccccc1O)c1ccccc1 (stereo not drawn),inactive
7,O=C(C1CCN(S(=O)(=O)c2ccc(Br)s2)CC1)N1CCN(C2CCCCC2)CC1,inactive
8,Cc1cc(-c2nc(C)c(-c3nnc(SCC(=O)Nc4ccccc4)n3C)s2)no1,3.88% [at 15.4 µM]
9,CNc1ccc([N+](=O)[O-])cc1C(=O)O,inactive
10,CSCC[C@H](NC(=O)NC1CCCC1)C(=O)O,-5.49% [at 15.4 µM]
11,Cc1ccc(-c2cc(C(=O)NN)n[nH]2)o1,inactive
12,Cc1cccc(C)c1NC(=O)C1CCCN1C(=O)OC(C)(C)C (stereo not drawn),inactive
13,Cc1ccc(/C=N/NC(=O)CSc2ccccn2)o1,0.179% [at 15.4 µM]
14,CCCCCCCCCCCCC(NC(C)=O)(C(=O)OCC)C(=O)OCC,inactive
15,O=C(NCC1CCCO1)c1cc(-c2ccccc2)nc2ccccc12 (stereo not drawn),-10.8% [at 15.4 µM]
16,FC(F)(F)c1cccc(-c2nc(COc3ccc(Cl)cc3Cl)no2)c1,inactive
17,COc1ccc(N2CCN(C(=O)CNS(=O)(=O)c3ccc(C)c(C)c3)CC2)cc1,inactive
18,C/C(=N\Nc1ncc(Cl)cc1Cl)c1cccs1,inactive
19,Cc1onc(C(=O)NN)c1C(=O)N1CCN(C(c2ccccc2)c2ccccc2)CC1,inactive
20,CCOc1ccc2sc(NS(=O)(=O)c3ccc(N)cc3)nc2c1,inactive
21,CCn1c(SCc2ccccc2)nc2c(c1=O)SCC2,inactive
22,Nc1ccccc1Sc1cc(Cl)nnc1Cl,inactive
23,Cc1cccc(CSc2nc3c(c(=O)n2C)SCC3)c1,inactive
